Only some compounds are listed: those with a hit (about 9.6% of all), similar ones and a draw of the others.
bCat KO growth = beta-catenin-lacking colon tumor cell growth suppression. HCT116 beta-catenin knockout viability, CellTiter-Glo, 60 h; active compounds read low. hit rate 1.5% among 140,000. viability, % at 10 µM;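 active = viability at or under a set limit, the compound median less 4 SD, cut at about 6% in these data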
Insulin prom inh = TRM-6 insulin promoter activity inhibition. TRM-6 cells (human fetal islet line), insulin promoter-eGFP reporter, imaging; reporter expression induced with tamoxifen. inhibition, % at 2 µM. hit rate 0.9% among 130,000. AID 1273;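 active = inhibition above the mean plus 3 SD, with well images judged a real hit on visual review, cut at about 60% in these data, passing the limit was not always enough; inconclusive = inhibition over the cutoff but images rejected on review; inactive = inhibition not above the cutoff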
HCT116 PTEN-null = growth suppressors of cells with PTEN tumor suppressor deletion | HCT116 PTEN-null viability, CellTiter-Glo, 60 h; active compounds read low | viability, % at 10 µM | hit rate 1.2% among 140,000 | AID 827;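 active = viability at or below a set limit, 4 SD under the median of all tested compounds, cut at about 3.7% in these data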;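 also: PTEN knockout HCT116 line with beta catenin targeted HCT116 as companion control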
Autophagy HCS = modulators of autophagy; MEF GFP-LC3 puncta imaging; test concentration mostly 10 µM; hit rate 0.98% among 190,000; calls only at 10 µM (by protocol); AID 463193;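 active = percentage of spot-positive cells more than 3 SD above its plate mean, without a fluorescence outlier flag or 80% toxicity; inconclusive = no clear call, values can overlap the other calls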
L major viab = Leishmania major promastigote growth inhibition. hit rate 9% among 200,000. Leishmania major promastigotes, resazurin fluorescence viability. inhibition, % at 10 µM; in the data active = inhibition above about 50%;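 also: promastigotes grown with compound for 44 hours at 28 °C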
Insulin prom up = MIN6 insulin promoter up-regulation. hit rate 0.3% among 190,000. MIN6 insulin promoter-GFP reporter, high-content imaging; active compounds read high. AID 1625. z-score at 5 µM;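 active = z-score above 3 at 5 µM with at least 500 cells counted in the well; inconclusive = wells under 500 cells, flagged as cytotoxic or low count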
A number is an active result.

How did CC1(C)OC(=O)C(=CNn2cnc3ccccc3c2=O)C(=O)O1 do in these assays?
bCat KO growth: inactive; Insulin prom inh: 81.8; HCT116 PTEN-null: inactive; Autophagy HCS: inactive; L major viab: inactive; Insulin prom up: inactive

How did COc1c2ccccc2c(OC)c2ccccc12 do in these assays?
Insulin prom inh: inactive; Autophagy HCS: active; L major viab: inactive; Insulin prom up: inactive

How did O=C(NCc1ccco1)c1nn2c(C(F)(F)F)cc(-c3cccs3)nc2c1Br do in these assays?
bCat KO growth: inactive; Insulin prom inh: inactive; HCT116 PTEN-null: inactive; Autophagy HCS: inactive; L major viab: 100; Insulin prom up: inactive

How did CCC(C)(C)NC(=O)c1cc(S(=O)(=O)N2CCCCC2)ccc1N1CCOCC1 do in these assays?
Insulin prom inh: inactive; Autophagy HCS: inactive; L major viab: inactive; Insulin prom up: inactive

How did CCOC(=O)N1CCC(N2CCN(Cc3ccc(C)o3)C(CCO)C2)CC1 (centres undefined) do in these assays?
Insulin prom inh: inactive; Autophagy HCS: inactive; L major viab: inactive

Results for CN1CCc2cc3c(c4c2[C@H]1[C@H](O)c1ccccc1-4)OCO3 ?
bCat KO growth: inactive; Insulin prom inh: inactive; HCT116 PTEN-null: inactive; Autophagy HCS: inactive; L major viab: 96; Insulin prom up: inactive

What do the screens show for `CN(C)CCC(=O)c1ccc2c(c1)OCO2`?
bCat KO growth: inactive; Insulin prom inh: 82; HCT116 PTEN-null: inactive; Autophagy HCS: inactive; L major viab: 98

What do the screens show for `O=C1c2cccc(OCC(=O)N3N=C(c4cccs4)CC3c3ccc(F)cc3)c2CCN1Cc1cccnc1` (centres undefined)?
bCat KO growth: inactive; HCT116 PTEN-null: inactive; Autophagy HCS: inactive; L major viab: 85; Insulin prom up: inactive

Results for COc1ccc(Cl)cc1NC(=O)COC(=O)CCCN1C(=O)c2ccccc2C1=O ?
bCat KO growth: inactive; HCT116 PTEN-null: inactive; Autophagy HCS: inactive; L major viab: inactive; Insulin prom up: inactive

How did COC(=O)CCc1c(C)c(C(=O)c2ccco2)c2ccccn12 do in these assays?
bCat KO growth: inactive; HCT116 PTEN-null: inactive; Autophagy HCS: inactive; L major viab: inactive; Insulin prom up: inactive

Results for CCOC(=O)CSc1nc2cc(C)ccc2cc1C#N ?
bCat KO growth: inactive; Insulin prom inh: inconclusive; HCT116 PTEN-null: inactive; Autophagy HCS: inactive; L major viab: inactive; Insulin prom up: inactive

How did Cc1ccc(S(=O)(=O)N=Nc2c(O)[nH]c3ccccc23)cc1 do in these assays?
bCat KO growth: inactive; Insulin prom inh: inactive; HCT116 PTEN-null: inactive; Autophagy HCS: inactive; L major viab: inactive; Insulin prom up: inactive

Results for CC(C(=O)NC1CCCC1)N(Cc1ccc2c(c1)OCO2)C(=O)c1snc(C(N)=O)c1N (centres undefined) ?
bCat KO growth: inactive; HCT116 PTEN-null: inactive; Autophagy HCS: active; L major viab: inactive; Insulin prom up: inactive

Results for N#Cc1cc2c(nc1SCC1COc3ccccc3O1)CCC2 (centres undefined) ?
bCat KO growth: inactive; Insulin prom inh: inactive; HCT116 PTEN-null: inactive; Autophagy HCS: inactive; L major viab: inactive; Insulin prom up: inactive

What do the screens show for `O=[N+]([O-])c1ccc(COc2ccc(Br)cc2CN2CCOCC2)cc1`?
Autophagy HCS: inactive; L major viab: inactive; Insulin prom up: inactive

How did COc1ccc(OC)c(S(=O)(=O)N2CCCc3ccccc32)c1 do in these assays?
bCat KO growth: inactive; Insulin prom inh: inactive; HCT116 PTEN-null: inactive; Autophagy HCS: inactive; L major viab: 100; Insulin prom up: inactive

Results for CCSc1nc(-c2ccccc2)c2cc(Cl)ccc2n1 ?
bCat KO growth: inactive; Insulin prom inh: inactive; HCT116 PTEN-null: inactive; Autophagy HCS: inactive; L major viab: inactive; Insulin prom up: inactive

How did Cc1cccn2c(=O)c3cc(C(=O)NCCN4CCOCC4)c(=N)n(CCc4ccccc4)c3nc12 do in these assays?
bCat KO growth: inactive; Insulin prom inh: inactive; HCT116 PTEN-null: inactive; Autophagy HCS: inactive; L major viab: 66.2; Insulin prom up: inactive

What do the screens show for `CN(Cc1ccccc1)S(=O)(=O)c1ccc(C(=O)Nc2nnc(C3CC3)o2)cc1`?
bCat KO growth: inactive; Insulin prom inh: inactive; HCT116 PTEN-null: inactive; Autophagy HCS: inactive; L major viab: 99; Insulin prom up: inactive

How did COc1ccc(N(CC(=O)Nc2ccccc2C)S(=O)(=O)c2c(C)[nH]c(=O)[nH]c2=O)cc1 do in these assays?
Insulin prom up: inactive

Results for COc1ccc(-c2nc(-c3cccs3)c(-c3cccs3)[nH]2)cc1OC ?
bCat KO growth: inactive; Insulin prom inh: inactive; HCT116 PTEN-null: inactive; Autophagy HCS: inactive; L major viab: 100

What do the screens show for `COCCN(C(=S)Nc1ccc(C)cc1C)C(C)c1cccs1` (centres undefined)?
Insulin prom inh: inactive; Autophagy HCS: inactive; L major viab: inactive

What do the screens show for `CCOCCCNS(=O)(=O)c1cc(Br)cc2c1N(C(=O)C1CC1)CC2`?
bCat KO growth: inactive; Insulin prom inh: inactive; HCT116 PTEN-null: inactive; Autophagy HCS: inactive; L major viab: inactive; Insulin prom up: inactive

How did C=CCc1ccccc1OCC(O)CN1CCN(c2ccccc2OC)CC1 (centres undefined) do in these assays?
bCat KO growth: inactive; Insulin prom inh: inactive; HCT116 PTEN-null: inactive; Autophagy HCS: inactive; L major viab: inactive

How did C=C(C)CNC(=S)N/N=C/C1=CCC2CC1C2(C)C (centres undefined) do in these assays?
bCat KO growth: inactive; HCT116 PTEN-null: inactive; Autophagy HCS: inactive; L major viab: 99.7; Insulin prom up: inactive

How did c1ccc(CNCC2COc3ccccc3O2)cc1 (centres undefined) do in these assays?
bCat KO growth: inactive; Insulin prom inh: inactive; HCT116 PTEN-null: inactive; Autophagy HCS: inactive; L major viab: 91

How did CCCN1C(=O)C(Cc2nc3ccccc3c(=O)n2-c2ccccc2)c2ccccc21 (centres undefined) do in these assays?
bCat KO growth: inactive; Insulin prom inh: inactive; HCT116 PTEN-null: inactive; Autophagy HCS: inactive; L major viab: 89; Insulin prom up: inactive

How did Cc1ccc(SCC2(O)CCN(S(=O)(=O)c3ccc(Cl)cc3)CC2)cc1 do in these assays?
bCat KO growth: inactive; Insulin prom inh: inactive; HCT116 PTEN-null: inactive; Autophagy HCS: inactive; L major viab: inactive; Insulin prom up: inconclusive

Results for N#Cc1c(N2CCN(C(=O)c3ccccc3)CC2)nc(-c2ccccc2)c2c1CCCC2 ?
bCat KO growth: inactive; Insulin prom inh: inactive; HCT116 PTEN-null: inactive; Autophagy HCS: inactive; L major viab: 75

What do the screens show for `CCSc1nnc(NC(=O)CSC2=NCCS2)s1`?
Insulin prom inh: inactive; Autophagy HCS: inactive; L major viab: inactive; Insulin prom up: inactive

What do the screens show for `CCn1c(=O)c(C(=O)CN2CCN(S(=O)(=O)c3ccc(C)cc3C)CC2)c(N)n(Cc2ccccc2)c1=O`?
bCat KO growth: inactive; Insulin prom inh: inactive; HCT116 PTEN-null: inactive; Autophagy HCS: inactive; L major viab: 57.9; Insulin prom up: inactive

Results for Cc1sc(N)nc1-c1ccccc1 ?
Insulin prom inh: inactive; Autophagy HCS: inactive; L major viab: inactive; Insulin prom up: inactive

What do the screens show for `COCCOC(=O)C1=C(C)N(Cc2ccccc2)C(=O)NC1c1cccc(OC)c1OC` (centres undefined)?
bCat KO growth: inactive; Insulin prom inh: inactive; HCT116 PTEN-null: inactive; Autophagy HCS: inactive; L major viab: inactive

What do the screens show for `COc1ccc(OC)c(C(=O)CC2OC(=O)c3ccccc32)c1` (centres undefined)?
bCat KO growth: inactive; HCT116 PTEN-null: inactive; Autophagy HCS: inactive; L major viab: inactive; Insulin prom up: inactive
